PubChem BioAssay (NCI)
Compounds without any hit were thinned out: in the full panel of roughly 83,000, 20% have a hit.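 Treatment: one concentration, 48 hours, 96-well format. Scoring: percent growth, with anything below 10 considered active.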 Values without a mark were called inactive. The source made the active and inactive calls.

Tests used:
Test in all cases: NCI-60 one-dose screen, 48 h (100 = growth as untreated, 0 = no growth, -100 = all killed)
Settings in all cases: 10 µM
NCI-H23 lung = tested on: NCI-H23 lung
NCI-H226 lung = tested on: NCI-H226 lung
NCI-H322M lung = tested on: NCI-H322M lung
HOP-62 NSCLC = tested on: HOP-62 NSCLC
NCI-H460 lung = tested on: NCI-H460 lung
NCI-H522 lung = tested on: NCI-H522 lung
A549/ATCC NSCLC = tested on: A549/ATCC NSCLC
786-0 renal = tested on: 786-0 renal
COLO 205 colon = tested on: COLO 205 colon
DU-145 prostate = tested on: DU-145 prostate

| SMILES | growth (NCI-H23 lung) | growth (NCI-H226 lung) | growth (NCI-H322M lung) | growth (HOP-62 NSCLC) | growth (NCI-H460 lung) | growth (NCI-H522 lung) | growth (A549/ATCC NSCLC) | growth (786-0 renal) | growth (COLO 205 colon) | growth (DU-145 prostate) |
| --- | --- | --- | --- | --- | --- | --- | --- | --- | --- | --- |
| N=C(N)c1ccc(-c2ccc(-c3ccco3)o2)cc1 | 94.8% | 77.8% | 67% | 81.7% | 62.8% | 95% | 68.7% | 79.9% | -90.2% (active) | 88.2% |
| Clc1nc(Cl)c2c(ncn2C/C=C\Cn2cnc3c(Cl)nc(Cl)nc32)n1 | -15.8% (active) | -80.1% (active) | 8.09% (active) | 11.2% | 0.846% (active) | -70.6% (active) | -79.4% (active) | -4.46% (active) | -51.5% (active) |  |
| O=C(O)c1ccc(Cl)cc1Nc1ccc(F)cc1 | 92.7% | 82.3% | 38.1% | 96.7% | 76.8% | 82.6% | 86.4% | 68.6% | 95.7% | 87.1% |
| C=C1c2c(C)nn(-c3ccc(OC)cc3)c2N(C)C23C[C@@H]1C1(C)c4c(C)nn(-c5ccc(OC)cc5)c4N(C)C(C)(C[C@H]12)C3 (some centres not stated) | 33.7% | 48.7% | 62.4% | 59.9% | 6.82% (active) | 47.4% | 15.4% | 54.3% | 23.6% | 56.2% |
| Cc1cc(=O)[nH]c(N/N=C/c2ccccc2O)n1 | 78.6% | 91% | -5.84% (active) | 61.3% | 23.3% | 77.3% | 33.1% | 93.4% | 49.2% | 78.8% |
| CCCCN(CCCC)CCCCCCCCC(O)c1cc2ccccc2c2ccccc12 (configuration not stated) | 40.8% | 80.2% | 84.5% | 76.7% | 54.2% | 39.1% | 56.8% | 67.3% | 44.1% | 69.7% |
| Clc1ccc(Nc2ccnc(NCCNc3ccnc4cc(Cl)ccc34)n2)cc1 | 47.6% | 63.3% | 20.1% | 66.7% | 7.77% (active) | -34.5% (active) | 10.8% | -62% (active) | -91% (active) | 36% |
| COc1cc(-c2cc(/C=C3\C(=O)Nc4ccc(Cl)cc43)[nH]n2)cc(OC)c1OC | 38.3% | 58.2% | 51.5% | 44.6% | 38% | 20.2% | 40.4% | 61.6% | 11.4% |  |
| COc1ccc(OC)c(/C=C/c2nc(SC)n(-c3ccc(Cl)cc3)n2)c1 | 59.7% | 70.9% | 73.3% | 90.3% | 85.2% | 81.6% | 64.8% | 86.8% | 78.1% | 93.9% |
| CN(C)C=Nc1cc(Cl)ccc1Cl | 101% | 96.3% | 104% | 99.9% | 116% | 97.2% | 92.1% | 111% | 109% | 117% |
| COc1cc2c(cc1OCCCN1CCN(c3ncnc4ccccc34)CC1)N=CC1CCCN1C2=O (configuration not stated) | -8.7% (active) | -50.1% (active) | -3.85% (active) | 4.07% (active) | 8.4% (active) | -37.7% (active) | -2.44% (active) | 7.51% (active) | -42% (active) |  |
| COc1cc(Nc2ccnc(NCCCNc3ccnc4cc(Cl)ccc34)n2)cc(OC)c1 | 55.8% | 87.6% | 15.2% | 27.4% | -4.19% (active) | -44.8% (active) | 11.9% | -90.9% (active) | -92.2% (active) | 34.3% |
| CCCN(CCC)CCC(O)c1cc2c(c3ccccc13)CCCC2 (configuration not stated) | 79.8% | 81.1% | 99.1% | 79.4% | 98.9% | 74.2% | 92.3% | 84.3% | 77% | 106% |
| COc1cc(/C=N/NC(=O)c2ccccc2Nc2ccnc(C(F)(F)F)c2)ccc1O | 91.8% | 238% | 130% | 110% | 108% | 102% | 66.9% | 106% | 115% | 130% |
| O=C1c2ccc3c4c(ccc(c24)C(=O)N1CCNCc1ccccc1)C(=O)N(CCNCc1ccccc1)C3=O | -49.4% (active) | 115% | -43% (active) | 95.6% | -26.7% (active) | -51.2% (active) | 12.8% | 52.4% | 24.1% | 20.7% |
| CCCCCCCCCCCCCCCC(=O)OC1[C@@H](OC(=O)CCCCCCCCCCCCCCC)[C@@H](C(=O)N[C@@H](CCCCN)C(=O)OC)O[C@H]1n1cnc2c(=O)[nH]c(NC(=O)C(C)C)nc21 (some centres not stated) | 97.8% | 102% | 89.6% | 104% | 101% | 84.4% | 99.8% | 98.1% | 101% | 107% |
| CCN1Cc2c(/C=C/c3ccccc3)nc3ccc(OC)cc3c2N(c2cccc(Cl)c2)C1 | 59.1% | 92% | 90.7% | 107% | 71.7% | 63.7% | 33.6% | 72.3% | 81.8% | 112% |
| CC(=O)CSC(C)=O | 108% | 99% | 104% | 101% | 103% | 105% | 99.6% | 102% | 119% | 117% |
| O=C(Nc1nc2ccc(F)cc2s1)c1cc(-c2ccc(F)cc2)n2nc(-c3ccccc3)cc2n1 | 79.7% | 105% | 111% | 64.1% | 59.5% | 98.9% | 92.1% | 101% | 96.4% | 87% |
| COc1ccc(-c2cc(/C=C3\C(=O)Nc4ccc(OC)cc43)[nH]n2)cc1 | 67.1% | 69.8% | 53.9% | 50.7% | 16.4% | 11.1% | 40.6% | 65.3% | 13% | 40.4% |
| O=C1/C(=C/c2ccc(Cl)cc2)SC(=Nc2ccc(Cl)cc2)N1Cc1nc2ccccc2[nH]1 | 78.7% | 81.5% | 95.4% | 68.6% | 85.3% | 76.4% | 70.8% | 92.3% | 98% | 93.7% |
| COc1cc2cc3c(nc2cc1OC)CCN3Cc1ccc(NC(=O)Nc2ccc(F)cc2F)cc1 | 71.5% | 79.4% | 84.8% | 105% | 97.6% | 63% | 69.4% | 70.4% | 90.9% | 91.2% |
| COc1ccc(-c2nc3ncccn3c2-c2nnc(-c3ccc(F)cc3)o2)cc1 | 98.2% | 96.7% | 101% | 106% | 101% | 106% | 104% | 101% | 113% | 106% |
| O=[N+]([O-])c1cccc(N=Cc2ccc3c(c2)OCO3)c1 | 104% | 104% | 112% | 109% | 120% | 89.8% | 101% | 106% | 120% | 119% |
| Cc1cccc2c(NCCN(C)C)c3cccc(C(=O)NCCN(C)C)c3nc12 | 6.76% (active) | 22.4% | -5.21% (active) | 4.88% (active) | -13.2% (active) | -43.7% (active) | 16.2% | 14.5% | 0.559% (active) | -20.1% (active) |
| COc1ccc(-n2c(SCc3cc(OC)c(OC)c(OC)c3)nc3ccc(C)cc3c2=O)cc1 | 69.2% | 73.4% | 80.3% | 65.2% | 73.8% | 39.4% | 51% | 84.1% | 32.7% | 94.9% |
| COc1ccc(/C=C/C(=O)Nc2ccc(-c3nc4ccc(F)cc4s3)cc2)cc1 | 86.3% | 72.3% | 104% | 109% | 99.1% | 85.5% | 94% | 80.6% | 110% | 118% |
| O=C1/C(=C/c2ccc([N+](=O)[O-])s2)Oc2ccccc21 | -37% (active) | -0.59% (active) | -21.5% (active) | 3.77% (active) | -27.7% (active) | -68.8% (active) | -22.2% (active) | -37% (active) | -69.2% (active) | 4.99% (active) |
